Our source for the enrichment ratio values is a collection of fitness landscapes (doi:10.1126/science.1257360).

Over roughly 140,000 sequences, “enrichment ratio after two sorts for PhoP signalling” has its median near 0; the highest 2% begin near 11. This excerpt belongs to a sample that is enriched for the highest values.

B1: PhoQ; a variant is named by its letters at X, in order, P23837 (parent)
chain: MKKLLRLFFPLSLRVRFLLATAAVVLVLSLAYGMVALIGYSVSFDKTTFRLLRGESNLFYTLAKWENNKLHVELPENIDKQSPTMTLIYDENGQLLWAQRDVPWLMKMIQPDWLKSNGFHEIEADVNDTSLLLSGDHSIQQQLQEVREDDDDAEMTHSVAVNVYPATSRMPKLTIVVVDTIPVELKSSYMVWSWFIYVLSANLLLVIPLLWVAAWWSLRPIEALAKEVRELEEHNRELLNPATTRELTSLVRNLNRLLKSERERYDKYRTTLTDLTHSLKTPLXXLQXXLRSLRSEKMSVSDAEPVMLEQISRISQQIGYYLHRASMRGGTLLSRELHPVAPLLDNLTSALNKVYQRKGVNISLDISPEISFVGEQNDFVEVMGNVLDNACKYCLEFVEISARQTDEHLYIVVEDDGPGIPLSKREVIFDRGQRVDTLRPGQGVGLAVAREITEQYEGKIVAGESMLGGARMEVIFGRQHSAPKDE

The variants in the test derive from B1. The test is described as follows: enrichment ratio after two sorts for PhoP signalling (ratio (wild type AVST 3.29)); higher = more functional. Conditions: with PhoP (E. coli).
As for DWEC, the enrichment ratio was no more than 0.25.

Consider RQRD, for which the enrichment ratio is no more than 0.25.

With NCDF, the enrichment ratio is no more than 0.25.

HLKR: the enrichment ratio was no more than 0.25.

Consider RGHG, for which the enrichment ratio was no more than 0.25.

Consider TPEY, for which the enrichment ratio is no more than 0.25.

For SLIG, the enrichment ratio was no more than 0.25.

With YMIK, the enrichment ratio was no more than 0.25.

As for RLMY, the enrichment ratio was no more than 0.25.

Regarding KLYR, the enrichment ratio was no more than 0.25.

AIMS: the enrichment ratio was 14.3.

For MNMC, the enrichment ratio was 3.1.

As for AKMS, the enrichment ratio amounted to 3.84.

Regarding AAVT, the enrichment ratio was determined as 2.41.

As for ANMD, the enrichment ratio was no more than 0.25.

Regarding ANMV, the enrichment ratio is 19.1.

Consider LNMC, for which the enrichment ratio turned out to be 7.24.

For the variant ATMS, the enrichment ratio is 6.27.

Turning to TNMC, the enrichment ratio is 35.5.

Regarding AKVT, the enrichment ratio came to 12.6.

With ANMW, the enrichment ratio was no more than 0.25.

On to ALVT, for which the enrichment ratio was determined as 1.4.

With FEGD, the enrichment ratio is no more than 0.25.

With YPGN, the enrichment ratio is no more than 0.25.

As for WAKM, the enrichment ratio is no more than 0.25.

PMHP: the enrichment ratio is no more than 0.25.

For the variant ALWL, the enrichment ratio was no more than 0.25.

Consider HRYP, for which the enrichment ratio is no more than 0.25.

As for YHPC, the enrichment ratio was no more than 0.25.

LYDW: the enrichment ratio was no more than 0.25.

Take VILC: the enrichment ratio came to 0.339.

Take DWCS: the enrichment ratio is no more than 0.25.

On to ANVT, for which the enrichment ratio stood at 15.

As for ADVT, the enrichment ratio was no more than 0.25.

Take ANND: the enrichment ratio is no more than 0.25.

As to HFIY, the enrichment ratio was no more than 0.25.

As for MIKG, the enrichment ratio was no more than 0.25.

Turning to SCVG, the enrichment ratio was 5.95.

With SCMG, the enrichment ratio came to 25.9.

As to SIMA, the enrichment ratio was determined as 4.54.

With SCMW, the enrichment ratio is 6.03.

With TYMA, the enrichment ratio came to 1.56.

For the variant SCMI, the enrichment ratio was 27.9.

For KCMF, the enrichment ratio is no more than 0.25.

As for SCMV, the enrichment ratio is 9.09.

Take SCMF: the enrichment ratio worked out at 12.3.

For SCHF, the enrichment ratio was no more than 0.25.

Consider SCMA, for which the enrichment ratio is 15.7.

Consider SCIG, for which the enrichment ratio was found to be 3.69.

Turning to WPNL, the enrichment ratio is no more than 0.25.

ERAD: the enrichment ratio is no more than 0.25.

As to SRLT, the enrichment ratio was no more than 0.25.

On to KMYN, for which the enrichment ratio is no more than 0.25.

With IRST, the enrichment ratio was no more than 0.25.

Take LAMD: the enrichment ratio is no more than 0.25.

On to FSHH, for which the enrichment ratio was no more than 0.25.

With WVRL, the enrichment ratio is no more than 0.25.

For the variant YRGN, the enrichment ratio is no more than 0.25.

In the case of TIYR, the enrichment ratio was found to be 2.57.

With IKRH, the enrichment ratio was no more than 0.25.

Take VSMQ: the enrichment ratio was found to be 2.71.

Take MNAC: the enrichment ratio amounted to 27.7.

For GITE, the enrichment ratio is no more than 0.25.

Consider GYAC, for which the enrichment ratio is no more than 0.25.

In the case of GIAC, the enrichment ratio is 11.8.

With MNFC, the enrichment ratio is no more than 0.25.

Consider GIYS, for which the enrichment ratio is no more than 0.25.

On to LNAC, for which the enrichment ratio was no more than 0.25.

With TNAC, the enrichment ratio came out at 3.13.

For the variant GNAC, the enrichment ratio was 12.5.

With PCAQ, the enrichment ratio was no more than 0.25.

Consider DTYT, for which the enrichment ratio is no more than 0.25.

Consider MFKP, for which the enrichment ratio was no more than 0.25.

For SQVA, the enrichment ratio was 4.56.

Take WPDN: the enrichment ratio was no more than 0.25.

Turning to HVPR, the enrichment ratio was no more than 0.25.

On to KKRG, for which the enrichment ratio was no more than 0.25.

Regarding QGVQ, the enrichment ratio was no more than 0.25.

As for APCH, the enrichment ratio is no more than 0.25.

In the case of SELA, the enrichment ratio turned out to be 12.4.

With SLAS, the enrichment ratio is 5.06.

KYAS: the enrichment ratio was no more than 0.25.

On to SYLI, for which the enrichment ratio worked out at 0.306.

For the variant SEDT, the enrichment ratio was no more than 0.25.

Consider SEWI, for which the enrichment ratio came to 3.57.

SELI: the enrichment ratio came to 24.6.

As to SLLI, the enrichment ratio stood at 7.62.

Regarding SEAS, the enrichment ratio is 26.6.

For the variant KYLT, the enrichment ratio was no more than 0.25.

Take SELT: the enrichment ratio was 20.5.

With SEYI, the enrichment ratio is 4.33.
